From PubChem BioAssay
Sampled rows, rich in hits. Any-hit rate of the full collection: about 19%.
TDP1 cell noCPT: qHTS for Inhibitors of human tyrosyl-DNA phosphodiesterase 1 (TDP1): qHTS in cells in absence of CPT; hit rate 15% among 420,000; DT40 Tdp1-/- hTDP1 cells, no CPT, ATP luminescence, 48 h; AID 686978, 2013; Potency, µM (titrated, usually from 46.2 µM), inactives show at the top dose activity change, negative = growth inhibition, most hits filed as inhibitors; further: nearly all actives have a fitted effect of over 55% in size
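Luminescent ATP content (CellTiter-Glo) served as the growth readout. Knockout chicken DT40 cells expressing human TDP1 were exposed to compounds without camptothecin for a minimum 48 hr at 37 °C.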
RORgamma inh: ROR gamma (mouse) transcription inhibition | P51450 | Drosophila S2 Gal4-RORgamma UAS-luciferase reporter, 20 h | Potency, µM (top dose mostly 53.6 µM), for the others: top-dose activity change, negative = inhibition, most hits filed as inhibitors | hit rate 5.4% among 310,000; further: nearly all actives have a fitted effect of over 60% in size
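Read-out: Photinus luciferase luminescence; inhibitors lower reporter signal. Insect Schneider cells with Gal4-ROR gamma fusion under metallothionein promoter, UAS reporter; 700 uM final copper sulfate induction, 20 hr, ambient temperature.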
DT40 TDP1 CPT: DT40-hTDP1 cell growth loss with CPT | hit rate 12% among 420,000 | Potency, µM (highest dose often 46.2 µM), without a hit: at the highest dose activity change, negative = growth inhibition, usual class: inhibitors | chicken DT40 Tdp1-/-;hTDP1 cells + 20 nM CPT, ATP luminescence, 48 h | AID 686979; further: nearly all actives have a fitted effect of over 55% in size
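Cell growth measured by CellTiter-Glo luminescence after a minimum 48 h, 37 C compound exposure with 20 nM CPT in Tdp1-knockout DT40 cells stably expressing hTDP1, seeded 400/well; qHTS titration format.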
VP16 counter: Gal4-VP16 reporter inhibition counter-screen; AID 2546; Drosophila S2 Gal4-VP16 UAS-luciferase, luminescence, 20 h; hit rate 3.5% among 310,000; Potency, µM (series often up to 53.6 µM), without a hit: top-dose activity, negative = inhibition, most hits filed as inhibitors;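 further: Gal4-VP16 expression switched on by copper sulfate through the metallothionein promoter; nearly all actives have a fitted effect of over 50% in size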
TDP1 inh: TDP1 (human) enzyme inhibition; recombinant TDP1, AlphaScreen DNA substrate cleavage; Potency, µM (doses to about 130 µM), inactives show top-dose activity change, negative = inhibition, usual class: inhibitors; hit rate 0.28% among 350,000; AID 485290; further: nearly all actives have a fitted effect of over 40% in size
Target sequence (Q9NUW8 whole entry, looked up): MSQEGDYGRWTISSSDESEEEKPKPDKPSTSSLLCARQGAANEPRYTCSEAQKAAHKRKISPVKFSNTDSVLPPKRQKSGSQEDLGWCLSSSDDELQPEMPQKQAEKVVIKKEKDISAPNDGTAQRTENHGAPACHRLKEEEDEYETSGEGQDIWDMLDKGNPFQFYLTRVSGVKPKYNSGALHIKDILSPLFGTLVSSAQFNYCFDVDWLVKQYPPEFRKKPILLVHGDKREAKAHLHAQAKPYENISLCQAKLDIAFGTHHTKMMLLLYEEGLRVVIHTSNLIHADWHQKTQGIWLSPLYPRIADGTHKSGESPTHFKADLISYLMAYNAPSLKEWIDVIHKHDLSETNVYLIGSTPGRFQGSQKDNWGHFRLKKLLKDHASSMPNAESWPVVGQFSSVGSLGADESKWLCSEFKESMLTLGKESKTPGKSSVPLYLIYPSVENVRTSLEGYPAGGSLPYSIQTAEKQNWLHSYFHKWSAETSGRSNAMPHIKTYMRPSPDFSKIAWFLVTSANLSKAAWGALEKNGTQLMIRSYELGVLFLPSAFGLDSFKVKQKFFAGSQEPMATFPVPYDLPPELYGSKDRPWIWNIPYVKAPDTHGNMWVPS
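Signal: AlphaScreen proximity between streptavidin donor and anti-FITC acceptor beads on intact substrate. Reaction: Tdp1 1 nM, substrate 15 nM final, 5 min RT after 15 min compound preincubation.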
The depositor's hits bear a star; u = inconclusive; x = no result shown; ! = not active in a repeat; [ ] = another dose, or the depositor's remark. The call rests on the fitted dose curve; in most records, active means well fitted curve in the direction sought with a large enough effect; inconclusive means small, poorly fitted or top-dose-only effect, or another doubt; inactive means no such curve, though single readings can be large; an effect the other way counts as inactive or inconclusive. On the % scale 0 is the no-effect control and ±100 the full control effect; potency means the concentration at half of the fitted maximal effect.

SMILES	TDP1 cell noCPT	RORgamma inh	DT40 TDP1 CPT	VP16 counter	TDP1 inh
Cc1ccc(NC(=O)Cn2nnc3ccccc32)c(C)c1	-12.2%	34.4%	2.5%	5.0%	4.8%
CCCCNC(=S)NCc1ccc2[nH]c3c(c2c1)CCCC3	u	5.01µM*	u	10µM*	9.2%
CCc1ccc(NC(=S)NNC(=O)c2ccccc2OC(F)F)cc1	x	-40.7%	x	u	8.3%
Cn1ccc2c(N3CCOCC3)cc3c(c21)C1CCC3C1 (stereo not drawn)	u	x	-27.9%	x	x
O=C(c1ccc(Sc2ccc(F)cc2)c([N+](=O)[O-])c1)N1CCOCC1	u	21.8%	-20.8%	-13.0%	1.3%
CC(=O)c1cccc(N=c2scc(-c3ccc(S(=O)(=O)N4CCOCC4)cc3)n2CCO)c1	2.59µM*	u	6.51µM*	2µM*	-2.5%
O=C(Nc1ccc(S(=O)(=O)N2CCCCC2)cc1)c1ccc(CN2CCc3ccccc3C2)cc1	4.61µM*	u	10.3µM*	4.47µM*	-3.9%
CC1=NN(C(=O)c2ccccc2Br)C(O)(c2ccc(Cl)cc2)C1 (stereo not drawn)	-23.6%	3.98µM*	2.4%	8.91µM*	1.7%
COc1ccc2ccccc2c1C1NC(=O)NC(C)=C1[N+](=O)[O-] (stereo not drawn)	-6.3%	-35.9%	-22.7%	11.2µM*	x
COC(=O)c1ccccc1NC(=O)Cn1cnc2cc(C)c(C)cc21	23.1µM*	-29.5%	14.6µM*	-4.7%	5.2%
CCCNC(=O)C1(C)CCCN(Cc2ccc(C#N)cc2)C1 (stereo not drawn)	u	x	-26.2%	x	x
COc1ccc(NC(=O)Nc2nnc(-c3ccncc3)s2)cc1	23.1µM*	u	23.1µM*	-8.8%	10.7%
Cc1cccc(CCN2C(Nc3ccccc3)=NC[C@@H]2CC(C)C)c1	20.6µM*	x	18.4µM*	x	-4.1%
NC(=O)c1cccc(-c2ccnc3c2CC(C(=O)NCc2cccc(Cl)c2)O3)c1 (stereo not drawn)	14.6µM*	x	16.4µM*	x	x
O=S(=O)(c1ccccc1)N1CCN(S(=O)(=O)N2CCCCCC2)CC1	-15.6%	3.5%	4.6%	-2.5%	15.2%
Cc1c(C(=O)Nc2cccc(Cl)c2)c2ccccn2c1CCc1ccncc1	23.1µM*	17.1%	u	9.7%	7.9%
CCCc1nn2c(=O)cc(COC(=O)c3ccc(NC(=O)COc4ccccc4F)cc3)nc2s1	u	x	u	x	3.8%
COc1ccccc1C(=O)NNC(=S)NC(=O)c1sc2ccccc2c1Cl	8.2µM*	12.6µM*	14.6µM*	12.6µM*	9.4%
CCC1=Nc2cc(C(=O)NCCN(CC)CC)ccc2Sc2ccccc21	u	x	u	x	-2.1%[12.3 µM]
N#C/C(=C(/O)CN1CCN(c2ccccc2F)CC1)c1nc(-c2ccc(Cl)cc2)cs1	u	u	20.6µM*	-25.8%	7.9%
COC(=O)c1ccc(Nc2ncnc3c2cnn3-c2cccc(C)c2)cc1	u	9.7%	-11.6%	-0.4%	x
COc1ccccc1N(C)S(=O)(=O)c1ccc(C(=O)N(C)Cc2cccc(OC)c2OC)cc1	20.6µM*	x	u	x	x
CN(C(=O)C1CCN(c2ncnc3c2nc2n3CCCCC2)CC1)c1ccccc1F	u	x	u	x	5.0%
CSc1ccc(NC(=O)C2(C)CCN2C(=O)Cc2ccc(C(C)(C)C)cc2)cc1 (stereo not drawn)	u	x	23.1µM*	x	x
CC(C)(C)n1nc(C2CC2)cc1NC(=O)Nc1ccc(Cl)cc1	-11.8%	13.8%	2.1%	6.9%	-5.7%
SMILES	TDP1 cell noCPT	RORgamma inh	DT40 TDP1 CPT	VP16 counter	TDP1 inh
O=C(COC(=O)c1ccc(Cl)s1)c1cc2ccccc2o1	-17.3%	14.9%	-18.4%	1.0%	3.9%
Cc1cc(C(=O)CCl)c(C)n1Cc1ccco1	2.59µM*	7.94µM*	2.59µM*	17.8µM*	-6.3%
COc1ccc(CNc2ccc3c(c2)ncn3-c2ccccc2OC)cc1	u	17.8µM*	u	u	12.2%
CC(C)OCCCn1c(=NC(=O)c2cccs2)c(C#N)cc2c(=O)n3ccccc3nc21	-23.9%	-15.5%	-26.3%	-0.5%	6.0%
COCCCNC(=O)C[C@@H]1C[C@@]2(C(=O)OC)CC(C)(C)CC=C2N(CCc2ccc(OC)c(OC)c2)C1=O	-2.9%	x	-15.4%	x	x
CCOC(=O)c1cc2c(=O)n3ccccc3nc2n(Cc2ccco2)c1=NC(=O)c1ccccc1OC	13µM*	-33.8%	16.4µM*	4.5%	79.4µM*!
Cc1ccc2c(c1)N(C(=O)CCC(=O)N1CCN(c3cccc(C)c3C)CC1)CCO2	18.4µM*	u	16.4µM*	-14.5%	x
C/C(=N\NS(=O)(=O)c1ccc(C)cc1)c1cccs1	-29.6%	31.2%	-1.7%	3.2%	4.0%
CCN(CC)C(=O)C1=C(C)Nc2nc3ccccc3n2C1c1ccccc1F (stereo not drawn)	u	x	u	x	0.9%
Cc1cc2nc(-c3cccc(Br)c3)c(CC(C)(C)C)n2c(C)c1Br	-44.4%	x	u	x	x
S=C(NCc1ccco1)Nc1cc(Cl)c(Cl)cc1Cl	u	u	u	u	3.0%
Cc1ccccc1-n1ncc2c1CC(C)(C)CC2NC(=O)CCC(F)(F)F (stereo not drawn)	u	20.5%	-10.7%	12.9%	x
Clc1ccc(/C=N/Nc2nnc(Cl)c3ccccc23)cc1	u	u	u	-24.7%	0.0%
CN1CCN(C2=Cc3ccccc3Sc3cc(F)ccc32)CC1	22.4µM*	19.5%	u	-5.1%	9.7%[56.1 µM]
COc1cc(Br)cc(/C=N/NC(=O)Cc2ccccc2)c1O	0.461µM*	x	0.517µM*	x	x
c1ccc(-c2csc3ncnc(NCCN4CCOCC4)c23)cc1	9.2µM*	-24.2%	11.6µM*	u	1.1%
Nc1cccc2c1C(=O)N(CCOc1ccccc1F)C2=O	u	8.91µM*	-1.9%	u	-9.4%
Cc1cccc(NC(=S)N(Cc2ccc(Cl)cc2)Cc2ccc(C(=O)O)cc2)c1	-18.0%	42.1%	18.0%	-3.9%	-2.7%
CCOC(=O)c1c(NC(=O)C2C3C=CC(C3)C2C(=O)O)sc2c1CC(C)(C)OC2 (stereo not drawn)	-5.5%	2.0%	8.0%	-20.9%	-13.2%
CC(=O)N1c2ccc(S(=O)(=O)NCCc3ccc(Cl)cc3)cc2CC1C (stereo not drawn)	u	u	u	-22.9%	2.5%
C=CCN=c1scc(C)n1/N=C/c1ccc(O)c(O)c1	7.31µM*	17.8µM*	16.4µM*	-3.4%	6.0%
CC1=CC(=NOC(=O)/C=C/c2ccccc2)C=C(C)C1=O	13µM*	u	20.6µM*	u	11.4%
